Assay results published in PubChem BioAssay (EPA / NIEHS).
Results filed as inconclusive are left out. The source made the active and inactive calls. The calls were made as follows: active = hit-call score of the fitted dose curve at least 0.9, where 1 is the maximum; inconclusive = response in the unintended direction; inactive = score below 0.9.

Legend:
[1] = target: Estrogen receptor (Homo sapiens) (UniProt P03372); experiment: ATG_hERa_XSP1: Attagene TRANS-FACTORIAL Multi-Species (XSP1) HepG2 Assay for human Estrogen Receptor (ESR1) (AID 2283780)
Sequence of Estrogen receptor (Homo sapiens) (P03372 whole entry, looked up): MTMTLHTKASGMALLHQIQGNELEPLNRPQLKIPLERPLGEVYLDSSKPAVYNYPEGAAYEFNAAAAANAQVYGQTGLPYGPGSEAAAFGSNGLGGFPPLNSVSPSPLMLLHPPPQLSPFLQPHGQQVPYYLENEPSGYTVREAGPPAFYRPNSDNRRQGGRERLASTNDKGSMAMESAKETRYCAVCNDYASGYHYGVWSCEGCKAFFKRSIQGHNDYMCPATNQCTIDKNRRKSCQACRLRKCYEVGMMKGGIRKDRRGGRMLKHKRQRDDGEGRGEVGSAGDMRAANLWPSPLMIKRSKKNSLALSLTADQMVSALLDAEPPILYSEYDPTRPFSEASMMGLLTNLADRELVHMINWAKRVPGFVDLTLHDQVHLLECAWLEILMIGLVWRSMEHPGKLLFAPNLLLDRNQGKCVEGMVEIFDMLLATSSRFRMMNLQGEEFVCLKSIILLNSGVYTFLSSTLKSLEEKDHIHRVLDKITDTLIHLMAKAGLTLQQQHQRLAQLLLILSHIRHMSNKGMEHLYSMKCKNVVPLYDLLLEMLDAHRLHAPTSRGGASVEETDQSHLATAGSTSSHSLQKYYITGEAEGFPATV
Experimental: ATG_XSP1_multi-species_TRANS is a cell-based, multiplexed assay created by modifying the existing Attagene TRANS-FACTORIAL system to include a panel of nuclear receptors from some or all the following species: human (Homo sapiens), mouse (Mus musculus), frog (Xenopus laevis), zebrafish (Danio rerio), chicken (Gallus gallus), and turtle (Chrysemys picta). The ECOTOX-FACTORIAL format uses HepG2, a human liver cell line, with measurements taken at 24 hours after chemical dosing in a 24-well plate. Xsp1 included 3 nM 6-alpha-fluorotestosterone to partially stimulate the androgen receptor.ATG_hERa_XSP1 is one of 29 assay components measured or calculated from the ATG_XSP1_multi-species_TRANS assay. It is designed to make measurements of mRNA induction, a form of inducible reporter, as detected with fluorescence intensity signals by Reverse transcription polymerase chain reaction (RT-PCR) and Capillary electrophoresis technology.The assay endpoint ATG_hERa_XSP1 was analyzed in the positive analysis fitting direction relative to DMSO as the negative control and baseline of activity. […] Furthermore, this assay endpoint can be referred to as a primary readout, because this assay has produced multiple assay endpoints where this one serves a reporter gene function. […]

[2] = tested on: turtle Estrogen Receptor (ESR1), gene 101933533; experiment: ATG_trERa_XSP1: Attagene TRANS-FACTORIAL Multi-Species (XSP1) HepG2 Assay for turtle Estrogen Receptor (ESR1) (AID 2283781)
In short: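 Transfect HepG2 with reporter units → dose chemical 24 h (medium has 3 nM 6-alpha-fluorotestosterone) → isolate RNA, RT-PCR → FAM primer extension, HpaI digest → capillary electrophoresis; gain of signal vs DMSO.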

[3] = target: Estrogen receptor beta (Homo sapiens) (UniProt Q92731); experiment: ATG_hERb_XSP1: Attagene TRANS-FACTORIAL Multi-Species (XSP1) HepG2 Assay for human Estrogen Receptor (ESR2) (AID 2283788)
Sequence of Estrogen receptor beta (Homo sapiens) (Q92731 whole entry, looked up, the tested form may be a part): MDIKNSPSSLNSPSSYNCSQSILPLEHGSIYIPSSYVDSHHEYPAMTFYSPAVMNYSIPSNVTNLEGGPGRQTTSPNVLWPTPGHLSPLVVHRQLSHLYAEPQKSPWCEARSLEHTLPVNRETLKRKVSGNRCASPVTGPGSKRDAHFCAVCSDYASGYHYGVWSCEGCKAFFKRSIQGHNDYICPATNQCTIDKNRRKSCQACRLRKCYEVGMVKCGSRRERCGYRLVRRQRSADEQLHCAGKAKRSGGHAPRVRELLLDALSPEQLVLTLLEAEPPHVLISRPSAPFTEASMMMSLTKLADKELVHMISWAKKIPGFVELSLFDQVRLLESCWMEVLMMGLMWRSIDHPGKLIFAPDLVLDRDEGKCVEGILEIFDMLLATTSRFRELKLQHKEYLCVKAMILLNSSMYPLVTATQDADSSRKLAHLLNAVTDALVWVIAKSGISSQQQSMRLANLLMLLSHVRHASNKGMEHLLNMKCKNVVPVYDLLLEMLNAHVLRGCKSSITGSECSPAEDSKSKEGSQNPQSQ
In short: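 Transient MRTU transfection of HepG2; ERβ–GAL4 TRANS format; 24 h dosing; 3 nM 6α-fluorotestosterone co-added; RNA → RT-PCR → 6-FAM primer extension → CE; activity vs DMSO.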

[4] = ATG_M_19_XSP1: Attagene TRANS-FACTORIAL Multi-Species (XSP1) HepG2 Assay for M19 Transcription Factor (Internal Marker) (AID 2283798)
In short: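 Readout is reporter mRNA induction quantified via RT-PCR, 6-FAM labeling, HpaI digestion and capillary electrophoresis, fitted in the positive direction versus DMSO baseline. Transfected HepG2 cells exposed 24 h, medium including 3 nM 6-alpha-fluorotestosterone.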

[5] = tested on: zebrafish Peroxisome Proliferator-activated Receptor gamma (PPARg), gene 557037; experiment: ATG_zfPPARg_XSP1: Attagene TRANS-FACTORIAL Multi-Species (XSP1) HepG2 Assay for zebrafish Peroxisome Proliferator-activated Receptor gamma (PPARg) (AID 2283801)
In short: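 Trans-activation readout of chimeric zebrafish PPARg–GAL4 in transiently transfected human HepG2 cells, 24 h chemical exposure (medium includes 3 nM 6-alpha-fluorotestosterone). Reporter transcripts measured by RT-PCR and capillary electrophoresis, fitted as gain over DMSO.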

[6] = target: Nuclear receptor subfamily 1 group I member 2 (Mus musculus) (UniProt O54915); experiment: ATG_mPXR_XSP1: Attagene TRANS-FACTORIAL Multi-Species (XSP1) HepG2 Assay for mouse Pregnane X Receptor (PXR) (AID 2283803)
Sequence of Nuclear receptor subfamily 1 group I member 2 (Mus musculus) (O54915 whole entry, looked up, the tested form may be a part): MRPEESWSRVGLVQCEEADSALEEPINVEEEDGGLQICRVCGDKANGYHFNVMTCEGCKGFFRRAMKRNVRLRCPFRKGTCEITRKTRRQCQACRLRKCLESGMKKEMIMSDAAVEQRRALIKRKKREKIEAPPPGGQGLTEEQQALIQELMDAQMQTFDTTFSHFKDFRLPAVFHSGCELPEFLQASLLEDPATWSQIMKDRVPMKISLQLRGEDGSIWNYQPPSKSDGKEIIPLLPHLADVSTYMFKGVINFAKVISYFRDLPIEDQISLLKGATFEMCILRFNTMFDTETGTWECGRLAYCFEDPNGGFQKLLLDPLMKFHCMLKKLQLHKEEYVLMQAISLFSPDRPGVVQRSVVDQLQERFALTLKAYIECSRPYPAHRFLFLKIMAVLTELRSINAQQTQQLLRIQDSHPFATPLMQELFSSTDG
In short: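 Transiently transfected HepG2 cells expressing a receptor-Gal4 chimera drive a GAL4-UAS reporter; 3 nM 6-alpha-fluorotestosterone included. Reporter mRNA read 24 h post-dose by RT-PCR and capillary electrophoresis; gain of signal relative to DMSO.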

[7] = tested on: turtle Thyroid Hormone Receptor, alpha (TRa), gene 101949057; experiment: ATG_trTRa_XSP1: Attagene TRANS-FACTORIAL Multi-Species (XSP1) HepG2 Assay for turtle Thyroid Hormone Receptor, alpha (TRa) (AID 2283806)
In short: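 After 24 h chemical exposure, reporter transcripts were measured by RT-PCR with fluorescent primer extension, HpaI digestion and capillary electrophoresis. Cells were transiently transfected HepG2 expressing exogenous NR-Gal4 chimeras; medium contained 3 nM 6-alpha-fluorotestosterone; fitted upward relative to DMSO.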

Measured: AC50

C(=C(c1ccccc1)c1ccccc1)c1ccccc1
active: [1] 0.0336 µM | [2] 0.0208 µM | [3] 0.017 µM
inactive: [4] | [5] | [6] | [7]
